L major viab – inhibitors of Leishmania major promastigote growth; Leishmania major promastigotes, resazurin fluorescence viability; inhibition, % at 10 µM; actives 9% (n = 200,000); AID 1063; in the data active = inhibition above about 50%;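 note: promastigotes grown with compound for 44 hours at 28 °C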
WT yeast gro inh – growth inhibition of WT yeast, mitochondrial fusion screen; actives 2.1% (n = 190,000); inhibition, % at 10 µM; mitochondrial fusion phenotypic screen, WT strain; AID 1362; in the data active = inhibition above about 58%; tested in S. cerevisiae
RAM inhibit – yeast RAM network inhibition. S. cerevisiae dse1pr::URA3 reporter, 5-FOA growth OD615, 2 d; analog-sensitive cbk1-as2 kinase mutant strain. inhibition, % at 50 µM. actives 1.8% (n = 190,000);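 active = inhibition above a set limit, 3 SD over mean compound inhibition, cut at about 8.4% in these data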;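 note: inhibition rescues growth on 5-FOA so higher OD means more RAM inhibition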
CHOP inhibitor – inhibitors of CHOP induction in ER stress response; CHO-K1 CHOP-promoter luciferase, tunicamycin-induced, 15-18 h; inhibition, % at 10 µM; actives 3.8% (n = 220,000); AID 2732;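 active = compounds that reduced the stress-induced luciferase reporter signal by more than about 70% of percent inhibition, limit read from the data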
Numbers stand for hits; – = inactive; · = no result shown. An excerpt weighted towards active compounds, which were near 13% of everything screened.

SMILES	L major viab	WT yeast gro inh	RAM inhibit	CHOP inhibitor
C=CCc1cc(Cl)ccc1OCCNCCCOC	100	–	–	–
COc1ccc(CCNC(=O)CN2C(=O)NC(C)(c3ccc([N+](=O)[O-])cc3)C2=O)cc1 (centres undefined)	–	–	–	–
CCCCC(=O)Nc1ccc(NC(=O)c2cccs2)cn1	83	–	–	–
COc1ccc(-c2nc3ccccc3n2OC(C)C(=O)O)cc1 (centres undefined)	–	–	–	–
COc1ccc2nc(NC3=NC(c4ccccc4)CC(=O)N3)nc(C)c2c1 (centres undefined)	94	–	–	–
CC(C)NS(=O)(=O)c1ccc(NC(=O)NC2CCCCC2)cc1	–	–	–	–
CCCC(=O)Nc1ccc(C(=O)NNC(=S)NC(=O)c2cccs2)cc1	99	–	–	–
O=C(C1CCN(Cc2ccc(F)cc2)CC1)N1CCN(C/C=C/c2ccccc2)CC1	72.9	–	–	–
Clc1nc(Cl)nc(N(c2ccccc2)c2ccccc2)n1	–	–	–	–
COCCCN(C(=O)Nc1ccccc1)C(C)c1ccncc1 (centres undefined)	–	–	–	–
OCC1(Cc2cccc(Cl)c2)CCCN(Cc2cnn(-c3ccccc3)c2)C1 (centres undefined)	84.9	–	–	–
COc1cc(CN2CCC(C(=O)N3CCN(c4ccccc4F)CC3)CC2)ccc1O	63	–	–	–
CC[N+]1(CC)CC2CCC(C)(C1)C2(C)C (centres undefined)	–	–	–	–
CN(C)c1ccc(NC(=O)CSc2nc3ccccc3c(=O)n2C2CCCCC2)cc1	–	–	–	–
CC(=O)c1ccc(NC(=O)C(C)n2c3ccccc3c3nc(=O)cc(C)n32)cc1 (centres undefined)	·	·	·	–
CC1CN(Cc2nc3c(c(=O)n(C)c(=O)n3C)n2Cc2ccc(Cl)cc2)CC(C)O1 (centres undefined)	·	–	·	·
CC1=C/C(=N\OC(=O)/C=C/c2ccccc2)C(C)=CC1=O	100	–	–	–
O=C(c1ccc(-c2ccccc2)c(F)c1)C1CCCN(C(=O)c2cncs2)C1 (centres undefined)	–	–	–	–
COc1ccc(CCNS(=O)(=O)c2cc(C(=O)O)c(Cl)cc2Cl)cc1	–	–	–	–
CCOC(=O)c1ccc(-c2ccc(/C=N/NC(=O)CN(c3ccccc3Cl)S(C)(=O)=O)o2)cc1	–	–	–	–
O=C(Oc1ccc2ccccc2c1)c1cncc(Br)c1	–	–	–	94
N#Cc1cc2sc3nc4ccccc4n3c2cc1C#N	–	–	–	–
O=C(CN1C(=O)CS/C1=C\c1nc(-c2ccc(Cl)cc2)cs1)Nc1cccnc1Cl	–	–	–	–
C=CCc1cc(Cl)ccc1OCCOCCN(C)C	100	–	–	–
CCCC(C)C(=O)Nc1nc(C)c(-c2csc(Nc3cc(Cl)ccc3C)n2)s1 (centres undefined)	91	–	–	–
SMILES	L major viab	WT yeast gro inh	RAM inhibit	CHOP inhibitor
O=[N+]([O-])c1cn(Cc2ccc(Cl)cc2)cn1	64	–	–	–
CCOC(=O)c1c(C)c(-c2ccccc2)n(CC(=O)NCCCN(CC)CC)c1C	51	–	–	–
C=CCc1cc(OC)ccc1OCCOCCN1CCc2ccccc2C1	89.9	–	–	–
Cn1cccc1/C=C1\CC(C(C)(C)C)C/C(=C\c2cccn2C)C1=O (centres undefined)	87.2	–	–	–
O=C1C(=Cc2ccco2)C(=O)c2ccccc21	–	–	–	–
COc1ccc(OC)c(NC(=S)N(CCc2c(C)[nH]c3ccc(C)cc23)Cc2cccs2)c1	84	–	–	–
Cc1cc(N2CCCCCC2)nc2ccccc12	91	–	–	–
N#C/C(=C(/O)COC(=O)CSc1ccc2ccccc2c1)c1nc2ccccc2[nH]1	–	–	–	92.1
CC1CC(C)CN(C(=O)c2cc3cc(Br)cc(Br)c3o2)C1 (centres undefined)	89.6	78.3	–	–
COc1ccc(NC2=NC(=S)N(c3ccccc3C)C23CCCCC3)cc1	–	–	–	–
CCCc1[nH]nc2c1C(c1ccc(O)cc1OCC)C(C#N)=C(N)O2 (centres undefined)	56	–	–	–
CCc1ccc(NC(=S)/N=C(\N)Nc2nc(C)c3cc(CC)ccc3n2)cc1	–	–	–	–
CN(C)CC(C)(C)CNS(=O)(=O)c1cccc2nsnc12	–	–	–	–
CC1=C(OC(=O)c2ccccc2)C(C)(C)C(c2ccccc2)OC1=O (centres undefined)	–	–	–	81.2
O=C(CSCC(=O)Nc1ccccc1)N/N=C/c1c(O)ccc2ccccc12	100	–	–	–
CC(=O)c1sc(N/N=C\c2ccc(Br)cc2)nc1C	–	60	–	–
CC(=O)c1c(C)[nH]c(C(=O)CSc2nnc(-c3cccs3)n2Cc2ccccc2)c1C	78	–	–	–
O=C(NCC1CCCO1)c1ccccn1 (centres undefined)	–	–	–	–
Cc1ccc2cc3cc(C(=O)NCCCN4CCc5ccccc5C4)oc3nc2c1	97	–	–	–
CC(=O)c1c(C)[nH]c(C(=O)Nc2cccc(S(=O)(=O)N(C)c3ccccc3)c2)c1C	95	–	–	–
CC(C)C(C(=O)Nc1ccc(N2CCOCC2)cc1)N1C(=O)c2ccccc2C1=O (centres undefined)	–	–	9.3	–
Cc1nc2c(C)cccc2cc1C(=O)N/N=C/c1cccnc1	–	–	–	–
Cc1c(Br)c([N+](=O)[O-])nn1CC(=O)NCC1CCCO1 (centres undefined)	–	–	–	–
O=C(c1ccc(COc2ccccc2Cl)o1)N1CCN(c2ccccc2)CC1	–	–	–	–
CCOC(=O)C(CCCOc1ccc(C)cc1)C(=O)OCC	–	–	–	95
SMILES	L major viab	WT yeast gro inh	RAM inhibit	CHOP inhibitor
CCCCn1c(-c2csc(CCC)c2)n[nH]c1=S	–	73	–	–
Cc1ccc(S(=O)(=O)NNC(=O)c2cc3cc4ccccc4nc3s2)cc1	92	–	–	–
[N-]=[N+]=CC(=O)C(c1ccccc1)(c1ccccc1)c1ccccc1	·	·	·	–
CC(C)N1C(=O)CCN(C=O)c2ccccc21	–	–	–	–
COc1ccc(C(C(=O)Nc2ccc(F)cc2)N(C(=O)Cn2nnc3ccccc32)C2CC2)cc1 (centres undefined)	–	68	–	–
CCOC(=O)c1ccc(-c2ccc(/C=N/NC(=O)CN(c3cccc(C)c3)S(C)(=O)=O)o2)cc1	–	–	–	79
CCN1CCN(c2cc(C)c3cc(NC(=O)c4ccc5c(c4)OCO5)ccc3n2)CC1	100	–	–	–
COCCn1c(C)cc(C(=O)CSc2nc3ccccc3c(=O)n2Cc2ccco2)c1C	77.8	–	–	–
COc1ccc(CCn2c(O)c(C=Nc3cccc(F)c3)c(=O)[nH]c2=O)cc1OC	·	·	·	80
COn1c(SC(C)C)nc2ccccc2c1=O	–	–	–	–
CCOC(=O)Cn1nc(-c2ccccc2)c2ccccc2c1=O	–	·	·	–
O=C(COC(=O)CC1CC2CCC1C2)Nc1ccc(F)cc1 (centres undefined)	–	–	–	–
CC(=O)N1CCN(c2cc(N3CCc4ccccc4C3)c(F)cc2[N+](=O)[O-])CC1	–	–	–	–
CCc1ccc2[nH]c(=O)c(CN(CCN(C)C)C(=O)Nc3ccccc3OC)cc2c1	–	–	–	–
O=C(Cc1ccccc1)NN1C(=O)C2C3C=CC(C3)[C@@H]2C1=O (some centres undefined)	–	–	–	–
COc1ccc(CCNC(=O)COc2ccc(S(=O)(=O)NC3CCCCC3)cc2Cl)cc1	75.2	–	10.0	–
Cc1cc(NC(=O)c2ccccc2Cl)no1	–	–	–	–
O=C(CCc1nnc(-c2ccc(-c3ccccc3)cc2)o1)N1CCCCC1	–	–	–	–
Cc1ccc(C(=O)N/C(=C\c2ccccc2)C(=O)OCc2ccccc2)cc1	–	–	9.5	–

Source: PubChem
